# Screens as filed in PubChem.
# TbPYK inhibitor: inhibitors of Trypanosoma brucei pyruvate kinase | Potency, µM (titrated, usually from 76.8 µM), for inactives: top-dose activity, negative = inhibition, hits mostly inhibitors | hit rate 0.12% among 410,000 | TbPYK enzyme, Kinase-Glo Plus ATP luminescence, 45 min; also: potency is read from the fitted curve at half-maximal effect; % is scaled to controls: 0 for no effect and ±100 for the full control effect; nearly all actives have a fitted effect of over 50% in size
#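 Screened from lowest to highest concentration, compounds were pinned into TbPYK/substrate mixtures, and ADP (130 uM final) was added. Plates sat at room temperature for 45 min prior to Kinase-Glo Plus detection by luminescence.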
# AMA1 RON2 block: inhibitors of Plasmodium falciparum AMA1-RON2 interaction. AlphaScreen AMA1-biotinylated RON2 peptide binding. Potency, µM (series often up to 58.2 µM), for inactives: at the top dose activity change, negative = inhibition, actives largely listed as inhibitors. hit rate 0.2% among 360,000;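 also: potency is read from the fitted curve at half-maximal effect; 0% = vehicle wells and -100% = peptide control; nearly all actives have a fitted effect of over 45% in size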
#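 AMA1 (3D7) with his tag at 25 nM final met compounds first, then biotinylated RON2 peptide at 25 nM; detection used donor plus acceptor beads, 10 µg/mL apiece, read by AlphaScreen after 30 min at room temperature.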
# LmPK inhibitor: blocks Leishmania mexicana pyruvate kinase activity | Q27686 | purified LmPK, Kinase-Glo ATP luminescence, 1 h | Potency, µM (top dose mostly 57.5 µM), without a hit: top-dose activity change, negative = inhibition, hits mostly inhibitors | hit rate 0.37% among 290,000 | AID 1721; also: potency is read from the fitted curve at half-maximal effect; % is scaled to controls: 0 for no effect and ±100 for the full control effect
# Target sequence (Q27686 whole entry, looked up): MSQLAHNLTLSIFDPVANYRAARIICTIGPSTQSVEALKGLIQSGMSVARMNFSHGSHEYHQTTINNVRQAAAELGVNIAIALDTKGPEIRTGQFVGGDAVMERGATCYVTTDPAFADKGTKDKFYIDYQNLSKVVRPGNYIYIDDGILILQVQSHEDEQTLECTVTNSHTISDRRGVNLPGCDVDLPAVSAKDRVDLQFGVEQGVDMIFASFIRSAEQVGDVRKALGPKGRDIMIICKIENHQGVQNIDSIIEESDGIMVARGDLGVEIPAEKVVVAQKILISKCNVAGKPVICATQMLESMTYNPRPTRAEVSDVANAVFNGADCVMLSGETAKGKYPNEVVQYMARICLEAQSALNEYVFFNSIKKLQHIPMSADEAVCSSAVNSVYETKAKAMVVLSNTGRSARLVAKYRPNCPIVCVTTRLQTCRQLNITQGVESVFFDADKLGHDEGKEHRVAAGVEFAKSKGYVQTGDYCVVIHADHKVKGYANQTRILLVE
#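 Screened at intermediate enzyme activity to detect both inhibitors and activators: LmPK at 0.1 nM, with a 0.5 nM enzyme column as activation reference. PEP 0.5 mM, ADP 0.1 mM; ATP detected by luminescence after 1 h.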
# RE007 growth inh: less growth of the S. pombe RE007 Vpr strain | hit rate 0.21% among 360,000 | S. pombe RE007 Vpr strain, BacTiter-Glo ATP luminescence, 24 h | Potency, µM (titrated, usually from 92.2 µM), for inactives: at the top dose activity change, negative = less growth, hits mostly inhibitors; active = well fitted falling curve with a large enough effect; inconclusive = small, poorly fitted or top-dose-only effect; inactive = no such curve, though single readings can be large or run the other way; also: potency is read from the fitted curve at half-maximal effect; % is scaled to controls: 0 for no effect and ±100 for the full control effect; nearly all actives have a fitted effect of over 50% in size
#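 Fission yeast RE007 carrying one integrated HIV-1 vpr copy, seeded at OD 0.01 in PMG+AL medium with 23 nL pinned compound. Grown 24 h at 30 degrees; viability read by BacTiter-Glo luminescence after 5 min.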
# NS1 inh: blocks influenza NS1 protein function; Potency, µM (doses to about 46.1 µM), inactives show at the top dose activity, positive = more growth; hit rate 0.4% among 270,000; AID 2326; calls by dose curve; also: potency is read from the fitted curve at half-maximal effect; actives are rising curves; nearly all actives have a fitted effect of over 50% in size
#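 Recovery from NS1-induced slow growth read by OD600 in budding yeast switched to galactose assay medium (pH 6.0, -URA) at 1:100 dilution. Compound 23 nl per well; the matching strain lacking NS1 serves as control.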
# NS1 inh valid: validation of influenza NS1 protein function inhibitors; shares compounds with NS1 inh; influenza NS1 function cell assay, 15-point titration; activity change, negative = inhibition, % at 32.9 µM; 1,400 tested, under 10 active; calls by dose curve; also: 0% is about no effect
# Flu PR8 replic: reduces influenza A/PR/8/34 replication in MDCK cells; shares compounds with NS1 inh; MDCK infected influenza A/PR/8/34, virus titer TCID50; active compounds read low; virus titer (log TCID50), log10 TCID50 at 5 µM; hit rate 30% among 95; AID 504647; call rule not given here
# * marks the source's active call; other numbers are inactive results; ? = inconclusive; . = not tested or not shown; [ ] = remark or other dose. Rows were chosen to be rich in hits. Some 0.92% of all compounds tested hit in one or more screens of this group. Unless noted, calls follow the shape of the dose curve; as a rule, active = well fitted curve in the direction sought with a large enough effect; inconclusive = small, poorly fitted or top-dose-only effect, or another doubt; inactive = no such curve, though single readings can be large; an effect the other way counts as inactive or inconclusive.
SMILES,TbPYK inhibitor,AMA1 RON2 block,LmPK inhibitor,RE007 growth inh,NS1 inh,NS1 inh valid,others
COc1ccc2c(=O)c(C)c(-c3ccccc3)oc2c1CN(C)C,10%,.,.,.,.,.,
CC1CC2(C)Oc3ccccc3C3OCC1(CO)C(C)C32 (stereo unspecified),1%,0%,2%,4%,?,6,
O=C1CSCN1c1ccc(Cl)c(Cl)c1,-5%,-4%,-1%,-4%,-2%,.,
CCOc1ccc2oc(=O)cc(CN3CCN(c4ccc(OC)cc4)CC3)c2c1,-4%,.,.,.,.,.,
O=C(O)CC/C(=C\c1cccc(NC(=O)c2ccccc2Cl)c1)c1nc2ccccc2s1,-16%,6%,0%,-15%,?,-20,
CCOC(=O)N1CCC(NC(=O)c2ccccc2C(=O)O)CC1,0%,0%,5%,1%,?,-3,
O=C(c1ccc(Cl)c(Cl)c1)N1CCC(=O)N(C(COCc2cccc(Cl)c2)Cc2ccccc2)CC1 (stereo unspecified),4%,0%,2%,9%,22µM*,1,
Cc1ccc(NC(=O)CC2SC(=O)NC2=O)cc1 (stereo unspecified),0%,106%,0%,-1%,6.3µM*,-6,
CCCCc1cc2c(cn1)=C(OC(=O)c1ccc(Cl)nc1)C(C)(OC(=O)CC)C(=O)C=2 (stereo unspecified),.,.,0%[11.5 µM],.,.,.,
CCN(Cc1ccccc1)C(=O)Cn1c(=O)n(-c2cccc(C)c2)c(=O)c2c1c1cc(OC)ccc1n2C,2%,.,.,.,.,.,
Cc1ccc(S(=O)(=O)Nc2ccccc2C(=O)OC(C)C(=O)Nc2ccc3ccccc3c2)cc1[N+](=O)[O-] (stereo unspecified),-2%,2%,2%,-13%,4.5µM*,-10,
Cc1ccc(C(=O)N/N=C/c2cc(C)n(-c3ccc(Br)cc3)c2C)cc1[N+](=O)[O-],2%,35%,8%,29%,10µM*,-19,Flu PR8 replic=8.3
COc1ccccc1N(C(=O)CCl)c1cn(C(C)=O)c2ccccc12,2%,4%,-1%,0%,3%,.,
COc1cccc(-c2nc(N3CCC(C)CC3)c3ccccc3n2)c1O,-21%,-21%,2%,-28%,20µM*,-29,
Cc1ccc(S(=O)(=O)c2c(O)cc(C)c(NS(=O)(=O)c3ccc(Br)cc3)c2C)cc1,5%,.,.,.,.,.,
CCCCCCCCCCCCCCCCCCOP(=O)([O-])OC1CC[N+](C)(C)CC1,4%[33.2 µM],.,.,.,.,.,
CCOC(=O)N1CCN(S(=O)(=O)N2CCCC(C(=O)NCc3ccc(OC)cc3)C2)CC1 (stereo unspecified),-1%,-1%,1%,6%,?,-20,
Cc1ccc(OC(=O)c2cc(-c3ccc4c(c3)OCCO4)on2)c(C)c1,2%,.,.,.,.,.,
CCC1CCCN1Cn1cnc2c([nH]c3ccc(C)cc32)c1=O (stereo unspecified),4%,10%,1%,-15%,?,-23,
COCCn1nnnc1C(c1cc2ccc(OC)cc2[nH]c1=O)N1CCN(C2CCCCC2)CC1 (stereo unspecified),-1%,-6%,0%,-17%,4.5µM*,-13,Flu PR8 replic=7.5*
NC(=O)c1ccc(-c2nc(-c3ccc4c(c3)OCCO4)c(-c3ccccn3)[nH]2)cc1,0%,.,.,.,.,.,
Cc1ccc(-c2cnc(C3CC3)o2)cc1S(=O)(=O)Nc1ccc(F)cc1Cl,-13%,.,.,.,.,.,
COc1ccc(-c2n[nH]c(=S)n2-c2ccc3c(c2)OCCO3)cc1,?,57%,?,4%,13%,.,
COc1ccc(C=C(c2nc3ccccc3s2)c2nc3ccccc3s2)cc1O,-6%,-25%,3%,0%,16µM*,-12,
CCOC(=O)C1CCCN(C(=O)Cn2sc3nc(C)cc(C)c3c2=O)C1 (stereo unspecified),?,11%,2%,?,5µM*,?,
SMILES,TbPYK inhibitor,AMA1 RON2 block,LmPK inhibitor,RE007 growth inh,NS1 inh,NS1 inh valid,others
CCOC(=O)/C=C1\NC(C)(C)Cc2cc(OC)c(O)cc21,-4%,-12%,1%,-1%,?,20,
CCC(=O)OC1C(N(C)C)CC(C)O[C@H]1O[C@H]1[C@H](C)[C@@H](O[C@H]2CC(OC)[C@@H](O)C(C)O2)[C@H](C)C(=O)O[C@@H](CC)[C@](C)(O)[C@@H](O)[C@H](C)C(=O)[C@@H](C)C[C@]1(C)O (stereo partly specified),3%,.,.,.,.,.,
CS(=O)(=O)N1CCc2cc(-c3csc(NC(=O)Cc4cccs4)n3)ccc21,-1%,-11%,-8%,9%,11µM*,19,
O=C(O)c1ccc(/C=N/NC(=O)c2ccc(CN3c4cccc5cccc(c45)S3(=O)=O)cc2)cc1,4%,68%,-5%,-8%,15%,.,
Cc1nc(C)c(-c2nnc(-c3ccc(C(C)(C)C)cc3)o2)cc1C(=O)NN,-1%,74%,4%,3%,10µM*,29,
O=C(O)c1ccc(N2C(=O)/C(=C/C=C/c3ccccc3)SC2=S)cc1,-17%,7%,3%,-16%,7%,.,
O=c1ccc(Cl)n[nH]1,-7%,7%,-9%,1%,7.9µM*,14,
CON(C)c1nc(Oc2ccc(=O)[nH]n2)nc(N(C)C)n1,14%,-19%,-7%,13%,?,26,
COc1ccc(N2CCN(C(=O)c3cn(C)c(=O)c4c3c3ccccc3n4C)CC2)cc1,-7%,-28%,8%,6%,-7%,.,
Cc1ccc(C(=O)NCC(c2ccco2)S(=O)(=O)c2ccc(Cl)cc2)cc1C (stereo unspecified),-7%,.,.,.,.,.,
CCC(C)NC(=O)COC(=O)Cc1sc(N)nc1-c1ccc(C)cc1 (stereo unspecified),-22%,4%,2%,21%,1.1µM*,8,
CSc1ncnc2c1ncn2CC(=O)[C@H]1CC[C@H]2[C@H]3CCC4=CC(=O)CC[C@@]4(C)[C@@H]3CC[C@@]12C,.,.,.,.,5%,.,
O=C(CSc1nccc(=O)[nH]1)N1N=C2/C(=C/c3ccco3)CCCC2C1c1ccco1 (stereo unspecified),0%,-22%,1%,0%,.,.,
COc1cc(/C=C2/C(=O)N(c3ccc(Br)cc3)N=C2C)cc(OC)c1OC,-12%,-3%,3%,27%,11µM*,-17,
COc1cccc(N2C(=O)CC(Sc3nc(C)cc(C)n3)C2=O)c1 (stereo unspecified),-5%,1%,-2%,-6%,12%,.,
CCCOc1ccc(NC(=O)CC2C(=O)N(Cc3ccccc3)C(=S)N2Cc2cccs2)cc1 (stereo unspecified),2%,5%,1%,-12%,3.5µM*,-12,
C(/C=C/c1ccco1)=N/N1CCN(c2ccccc2)CC1,-16%,?,-14%,-28%,6%,.,
